An excerpt weighted towards active compounds, which were near 5.7% of everything screened.
B2AR arrestin: recruits beta-arrestin to the human beta2-adrenergic receptor | 0.02% of 330,000 active | P07550 | beta-arrestin recruitment to beta2AR, cell-based reporter | AID 492947 | Potency, µM (titrated, usually from 46.1 µM), without a hit: at the highest dose activation, actives largely listed as activators;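 also: 0% = DMSO controls and full agonism = EC100 isoproterenol or metaproterenol; nearly all actives have a fitted effect of over 65% in size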
Target sequence (P07550 whole entry, looked up): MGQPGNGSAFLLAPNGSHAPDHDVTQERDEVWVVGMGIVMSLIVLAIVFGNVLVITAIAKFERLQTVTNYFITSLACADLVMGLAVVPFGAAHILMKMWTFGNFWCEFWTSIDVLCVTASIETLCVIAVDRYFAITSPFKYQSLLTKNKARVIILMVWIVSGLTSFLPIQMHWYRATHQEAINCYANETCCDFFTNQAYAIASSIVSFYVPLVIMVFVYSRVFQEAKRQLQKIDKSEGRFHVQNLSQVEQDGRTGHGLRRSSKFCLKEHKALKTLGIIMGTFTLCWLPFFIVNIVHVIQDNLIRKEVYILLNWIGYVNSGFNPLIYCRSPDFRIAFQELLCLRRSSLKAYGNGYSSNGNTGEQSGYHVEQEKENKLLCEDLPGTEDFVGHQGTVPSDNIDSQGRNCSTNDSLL
Gal4-VP16 FLuc: inhibits Gal4-VP16 luciferase reporter, ROR gamma counter-screen | Drosophila S2 Gal4-VP16 UAS-luciferase, luminescence, 20 h | Potency, µM (top dose mostly 53.6 µM), for inactives: at the top dose activity, negative = inhibition, hits mostly inhibitors | 3.5% of 310,000 active;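 also: Gal4-VP16 expression switched on by copper sulfate through the metallothionein promoter; nearly all actives have a fitted effect of over 50% in size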
NPSR antag: blocks cAMP signaling of the human neuropeptide S receptor. CHO-NPSR cells, cAMP TR-FRET, antagonist mode. Potency, µM (doses to about 38.3 µM), inactives show top-dose activity change, negative = inhibition, usual class: inhibitors. 1% of 220,000 active. AID 1461; also: nearly all actives have a fitted effect of over 50% in size
RORg inh: inhibitors of mouse ROR gamma transcriptional activity; 5.4% of 310,000 active; Drosophila S2 Gal4-RORgamma UAS-luciferase reporter, 20 h; Potency, µM (doses to about 53.6 µM), without a hit: top-dose activity change, negative = inhibition, most hits filed as inhibitors; AID 2551; also: nearly all actives have a fitted effect of over 60% in size
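Using a luciferase readout, inhibitors were identified by reduced reporter activity in Drosophila cells coexpressing a copper-inducible Gal4–ROR gamma fusion and UAS-driven Photinus luciferase, incubated 20 hr after 700 uM copper sulfate.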
The depositor's hits bear a star; [ ] = dose if it differs, or a comment. Calls follow the shape of the dose curve; as a rule, active = well fitted curve in the direction sought with a large enough effect; inconclusive = small, poorly fitted or top-dose-only effect, or another doubt; inactive = no such curve, though single readings can be large; an effect the other way counts as inactive or inconclusive. Unless noted, % is scaled to controls: 0 for no effect and ±100 for the full control effect; potency is read from the fitted curve at half-maximal effect.

How did CC12CCC=CC1C(c1ccc3ccccc3c1Br)N(Cc1ccccc1)C2=O (stereo not drawn) do in these assays?
Gal4-VP16 FLuc: -5%; RORg inh: -14%

What do the screens show for `Cc1ccnc(NC(=O)CCc2c[nH]c3ccccc23)c1`?
B2AR arrestin: 0%; Gal4-VP16 FLuc: -2%; RORg inh: 22%

How did COc1ccc(CCN(Cc2nc3ccccc3c(=O)[nH]2)C(=O)c2ccco2)cc1 do in these assays?
B2AR arrestin: 0%; Gal4-VP16 FLuc: inconclusive; NPSR antag: -3%[46.1 µM]; RORg inh: 13µM*

What do the screens show for `C/C(=N\NC(=S)NCc1ccccc1)c1ccc2ccccc2c1OC(F)F`?
B2AR arrestin: inconclusive; Gal4-VP16 FLuc: 2.2µM*; NPSR antag: -54%; RORg inh: 2.2µM*

What do the screens show for `Cc1ccn2c(-c3csc(NCc4ccccc4)n3)c(C)nc2c1`?
B2AR arrestin: 6%; Gal4-VP16 FLuc: inconclusive; NPSR antag: inconclusive; RORg inh: 14µM*

What do the screens show for `O=c1[nH]n2c(=O)c3c([nH]c2c1N=Nc1cccc(C(F)(F)F)c1)CCCC3`?
B2AR arrestin: 3%; Gal4-VP16 FLuc: inconclusive; NPSR antag: 13µM*; RORg inh: -24%

How did Cn1c(=O)c(=O)n(C)c2cc([N+](=O)[O-])c([N+](=O)[O-])cc21 do in these assays?
B2AR arrestin: 0%; Gal4-VP16 FLuc: inconclusive; NPSR antag: inconclusive; RORg inh: 7.9µM*

How did COc1ccc([C@@H]2CC(=O)c3c(O)cc(O[C@@H]4O[C@H](CO[C@@H]5O[C@@H](C)[C@H](O)[C@@H](O)[C@H]5O)[C@@H](O)[C@H](O)[C@H]4O)cc3O2)cc1 do in these assays?
Gal4-VP16 FLuc: -2%; RORg inh: -10%

Results for Cc1ccc(C(=O)Oc2ccc(Cl)c3cccnc23)cc1[N+](=O)[O-] ?
B2AR arrestin: inconclusive; Gal4-VP16 FLuc: 3.5µM*; NPSR antag: inconclusive; RORg inh: 1.6µM*

What do the screens show for `COc1ccc(CN(C(=O)CCC(=O)Nc2cc(C)on2)C(C(=O)NC(C)(C)C)c2cccc(OC)c2OC)cc1` (stereo not drawn)?
B2AR arrestin: 0%; Gal4-VP16 FLuc: 4%; RORg inh: inconclusive

How did CCOCCn1cnc2sc(C(=O)Nc3nc(C)c(C(=O)OCC)s3)c(C)c2c1=O do in these assays?
B2AR arrestin: 0%; Gal4-VP16 FLuc: -10%; NPSR antag: -7%[46.1 µM]; RORg inh: 4.5µM*

Results for Cc1cc(C)n(C(=O)COc2ccccc2C)n1 ?
B2AR arrestin: -2%; Gal4-VP16 FLuc: 10%; NPSR antag: 7%[46.1 µM]; RORg inh: 6%

Results for CCC1(C)Cc2ccccc2C(=S)N1 (stereo not drawn) ?
B2AR arrestin: inconclusive; Gal4-VP16 FLuc: inconclusive; NPSR antag: -29%; RORg inh: 8.9µM*

Results for CC(C)(C)CC(C)(C)N1CNC(=S)NC1 ?
B2AR arrestin: -1%; Gal4-VP16 FLuc: inconclusive; NPSR antag: -31%; RORg inh: 10µM*

How did CSCCC(NC(=O)c1ccco1)c1nc2ccccc2[nH]1 (stereo not drawn) do in these assays?
B2AR arrestin: 0%; Gal4-VP16 FLuc: 4%; RORg inh: 0%

Results for C=CCN1C(=O)c2ccc(C(=O)N(CC)CC(=O)Nc3c(F)cccc3F)cc2C1=O ?
B2AR arrestin: -1%

Results for COc1ccc(/C=N/Nc2nc(=O)[nH]nc2C)cc1[N+](=O)[O-] ?
B2AR arrestin: -1%; Gal4-VP16 FLuc: 1%; NPSR antag: 2%; RORg inh: -4%

How did CCOC(=O)c1c(C)[nH]c(C(=O)N/N=C\c2ccccc2O)c1C do in these assays?
B2AR arrestin: 4%; Gal4-VP16 FLuc: 1.4µM*; NPSR antag: -11%; RORg inh: 1.6µM*

What do the screens show for `COC(=O)c1cc(=O)n(CCc2ccc(OC)cc2)c(=Nc2ccc(F)c(Cl)c2)s1`?
B2AR arrestin: 1%; Gal4-VP16 FLuc: 3%; NPSR antag: -10%[46.1 µM]; RORg inh: 8%

What do the screens show for `O=C(COc1ccc(/C=N/NC(=O)c2cc3ccccc3o2)cc1Cl)Nc1ccccc1`?
B2AR arrestin: -1%; Gal4-VP16 FLuc: 0.89µM*; NPSR antag: 4µM*; RORg inh: 1.3µM*

How did N#Cc1ccccc1NC(=O)CNc1ccc(Cl)c(C(F)(F)F)c1 do in these assays?
B2AR arrestin: 4%; Gal4-VP16 FLuc: 11µM*; NPSR antag: -10%[46.1 µM]; RORg inh: inconclusive

Results for Cc1ccc(C)c(NC(=O)CN(C)C(=O)CSC(C)C(=O)Nc2cc(C)on2)c1 (stereo not drawn) ?
B2AR arrestin: -1%; Gal4-VP16 FLuc: 11%; RORg inh: 16%

How did CN(CC(=O)Nc1ccc(OC(F)(F)F)cc1)C(=O)Cc1cccs1 do in these assays?
B2AR arrestin: -1%

How did C=CCNC(=S)NCC1COc2ccccc2O1 (stereo not drawn) do in these assays?
B2AR arrestin: 0%; Gal4-VP16 FLuc: -23%; NPSR antag: 11%; RORg inh: 11µM*

What do the screens show for `COc1cccc(CC2(CO)CCCN(Cc3ccc(CN4CCCCC4)s3)C2)c1` (stereo not drawn)?
B2AR arrestin: -1%; Gal4-VP16 FLuc: 3%; NPSR antag: -7%; RORg inh: -18%

How did CC(=O)c1ccc(C(=O)Nc2nnc(-c3ccc(Cl)cc3)o2)cc1 do in these assays?
B2AR arrestin: 1%; Gal4-VP16 FLuc: 2.5µM*; NPSR antag: 5%; RORg inh: -35%

Results for Cc1ccc(S(=O)(=O)NNC(=S)Nc2cccc(C)c2C)cc1 ?
B2AR arrestin: 3%; Gal4-VP16 FLuc: inconclusive; NPSR antag: inconclusive; RORg inh: 5µM*

What do the screens show for `CSc1cccc(NC(=O)CN2C(=O)c3ccccc3S2(=O)=O)c1`?
B2AR arrestin: 0%; Gal4-VP16 FLuc: 13µM*; NPSR antag: -6%[46.1 µM]; RORg inh: -27%

What do the screens show for `Cn1nnc2cc(C(=O)N3CCC(c4ccccc4)C3)ccc21` (stereo not drawn)?
B2AR arrestin: 0%; Gal4-VP16 FLuc: 0%; NPSR antag: -5%[46.1 µM]; RORg inh: 20%

How did O=C(CSc1n[nH]c(-c2ccccn2)n1)Nc1ccc(F)cc1 do in these assays?
B2AR arrestin: -1%; Gal4-VP16 FLuc: inconclusive; RORg inh: 7.9µM*

What do the screens show for `CC[C@H](C)[C@H](NC(=O)[C@H](Cc1ccc(O)cc1)NC(=O)[C@@H](NC(=O)[C@H](CCCN=C(N)N)NC(=O)[C@@H](N)CC(=O)O)C(C)C)C(=O)N[C@@H](Cc1cnc[nH]1)C(=O)N1CCC[C@H]1C(=O)N[C@@H](Cc1ccccc1)C(=O)N[C@@H](Cc1cnc[nH]1)C(=O)N[C@@H](CC(C)C)C(=O)O`?
Gal4-VP16 FLuc: 8%; RORg inh: 5%

Results for Cc1ccc(-c2c(CC(=O)O)c(C)nc3sc4c(c23)CCCC4)cc1 ?
B2AR arrestin: -1%; Gal4-VP16 FLuc: 2%; RORg inh: 1%

What do the screens show for `Cc1cccc(-n2c(O)c(C=Nc3cc(O)ccc3C)c3ccccc3c2=O)n1`?
B2AR arrestin: 0%; Gal4-VP16 FLuc: -15%; NPSR antag: -22%; RORg inh: 11µM*

What do the screens show for `O=C1c2cccc3cccc(c23)C(=O)N1CC1CCN(CC(O)COc2ccc3ccccc3c2)CC1` (stereo not drawn)?
B2AR arrestin: -1%; Gal4-VP16 FLuc: -9%; NPSR antag: -1%[46.1 µM]; RORg inh: 27%

How did O=C(O)c1cc(N/N=C/c2ccc(N3CCOCC3)cc2)ccc1Cl do in these assays?
B2AR arrestin: 0%; Gal4-VP16 FLuc: inconclusive; NPSR antag: -11%; RORg inh: 7.1µM*

Screening data: PubChem BioAssay, National Center for Advancing Translational Sciences (NCATS)
